± gives the standard deviation of the averaged measurements. In all, about 33,000 sequences were measured (“E-score (rank enrichment, -0.5 to 0.5)”: median about -0.0075, highest 2% from about 0.23 on). Many of the other results were omitted from the sample, so the highest values are more common in it than they were.
System: WT Max(13-93) synthetic (M65Nle)
Assay: PBM 8-mer E-score (E-score (rank enrichment, -0.5 to 0.5)); higher = stronger preferential binding
Protocol: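 Protein binding microarray (universal PBM chip covering all 10-mers in fixed probe flanks) with chemically synthesized human Max(13-93) bHLH-LZ analogs (not full-length Max) bearing noncanonical residues (hArg, Tha, Aib, Nle at 65) and aromatic Cys staples. Read-out per 8-mer (and its reverse complement): E-score (rank-based enrichment, -0.5 to 0.5) and Z-score of median probe intensity.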

| Sequence | PBM 8-mer E-score |
| --- | --- |
| AATATGAC | 0.201 ± 0.057 |
| GATATCCC | -0.108 ± 0.023 |
| CGTGGAAC | -0.0332 ± 0.0099 |
| CCATGTCC | -0.0654 ± 0.065 |
| CTACAAAA | 0.0614 ± 0.0036 |
| ACCCCCCG | -0.2 ± 0.1 |
| ATATATAT | 0.0942 ± 0.12 |
| ATGTGAAA | 0.271 ± 0.12 |
| CAAAAATA | 0.185 ± 0.02 |
| GCTTTTAA | -0.0112 ± 0.043 |
| AGTAACCA | 0.0556 ± 0.031 |
| AATGTGGG | 0.18 ± 0.032 |
| ACAATACC | 0.249 ± 0.069 |
| TAAGACAA | 0.26 ± 0.04 |
| ACATGTGA | 0.389 ± 0.00049 |
| CTAATCAG | 0.027 ± 0.0044 |
| ATAATCAG | 0.256 ± 0.14 |
| CCACGTTC | 0.0954 ± 0.045 |
| ACCATGCG | 0.243 ± 0.0064 |
| CCATGACC | -0.0452 ± 0.14 |
| CATAACAA | 0.251 ± 0.042 |
| TAATATAA | 0.183 ± 0.014 |
| CATGACAG | 0.0777 ± 0.066 |
| TCATCACA | 0.116 ± 0.011 |
| AATATTAC | 0.228 ± 0.029 |

| Sequence | PBM 8-mer E-score |
| --- | --- |
| CAAACACC | 0.118 ± 0.15 |
| CATGCATA | 0.242 ± 0.064 |
| CACGTGCA | 0.4864 ± 0.0015 |
| ATGCGCAC | 0.102 ± 0.09 |
| ACGCTAAA | -0.0749 ± 0.18 |
| AATAATAA | 0.242 ± 0.013 |
| ATCTTCAG | 0.0326 ± 0.1 |
| ATAAAGTG | 0.188 ± 0.078 |
| AGTGCAGA | 0.0828 ± 0.16 |
| AAACAGTC | -0.0664 ± 0.047 |
| ATGACACC | 0.159 ± 0.048 |
| AAAATCAG | 0.104 ± 0.15 |
| AAGAACAC | 0.156 ± 0.11 |
| AAATGTAG | 0.144 ± 0.015 |
| CTAACACA | 0.121 ± 0.13 |
| AGAATGCC | -0.0707 ± 0.0056 |
| CTCATGTA | 0.138 ± 0.03 |
| CACATGTA | 0.379 ± 0.0071 |
| AAGACGAC | 0.0772 ± 0.12 |
| ATACATTG | 0.168 ± 0.05 |
| GGTTATCA | 0.232 ± 0.078 |
| GCCTCGAA | -0.199 ± 0.015 |
| CATTTATA | 0.192 ± 0.047 |
| ATATTGAA | 0.114 ± 0.03 |
| ATAACATG | 0.231 ± 0.01 |

| Sequence | PBM 8-mer E-score |
| --- | --- |
| ATATATTA | 0.256 ± 0.08 |
| AGTAGAAA | 0.184 ± 0.098 |
| AATTTAGC | 0.121 ± 0.065 |
| CAAGATAA | 0.256 ± 0.014 |
| CACCTTTC | 0.0495 ± 0.029 |
| TGCCGGAA | -0.154 ± 0.028 |
| TGTTATAA | 0.255 ± 0.026 |
| AACAAATA | 0.235 ± 0.039 |
| TATTAGCA | 0.103 ± 0.035 |
| CATCATTC | -0.011 ± 0.044 |
| ACCTGGGC | -0.318 ± 0.086 |
| ATCAGACG | -0.142 ± 0.13 |
| CTCTAATC | -0.0502 ± 0.086 |
| CGTTATAA | 0.0918 ± 0.12 |
| GGTGTATA | 0.108 ± 0.039 |
| CACGCCTG | 0.0753 ± 0.081 |
| ACACATCT | 0.0507 ± 0.12 |
| CAAATCGA | -0.0111 ± 0.037 |
| AGATACAA | 0.126 ± 0.036 |
| CCATAGAA | 0.0354 ± 0.028 |
| CTTGCCAA | 0.0438 ± 0.04 |
| CATGACAC | 0.29 ± 0.036 |
| ATCACGCA | 0.0746 ± 0.08 |
| GAATGTAA | 0.163 ± 0.13 |
| CGTCCCGA | -0.209 ± 0.12 |

| Sequence | PBM 8-mer E-score |
| --- | --- |
| GCAGGATA | -0.184 ± 0.065 |
| CCCTCCCC | 0.171 ± 0.15 |
| CAAATAGC | 0.0495 ± 0.0037 |
| ACATGCCT | 0.219 ± 0.077 |
| ACAGGAGA | 0.0713 ± 0.014 |
| CTGATCCC | -0.00057 ± 0.1 |
| AACAATTC | 0.146 ± 0.012 |
| GTCAGCTA | -0.148 ± 0.085 |
| AATATAGA | 0.277 ± 0.044 |
| AAAGCATT | 0.14 ± 0.0086 |
| AGGTGTTG | -0.0777 ± 0.036 |
| ACAAACAG | -0.0244 ± 0.058 |
| AAATAAGT | 0.126 ± 0.0013 |
| ATCATGAT | 0.312 ± 0.0072 |
| ACGTGGAT | 0.383 ± 0.044 |
| CATGTAAA | 0.203 ± 0.052 |
| CCCGTGAG | -0.0893 ± 0.044 |
| ATCATGAA | 0.0859 ± 0.037 |
| CAATATAG | 0.117 ± 0.021 |
| GGTTCCTA | -0.109 ± 0.046 |
| GGGGACAC | -0.27 ± 0.018 |
| CCAGAGTC | -0.155 ± 0.0016 |
| ACGCATCC | 0.00574 ± 0.012 |
| AGAAGTAA | 0.154 ± 0.0017 |
| CCCGCCCC | 0.285 ± 0.14 |

| Sequence | PBM 8-mer E-score |
| --- | --- |
| CACGCATG | 0.184 ± 0.066 |
| AATTATAG | 0.279 ± 0.07 |
| CTCGGCTC | -0.235 ± 0.028 |
| GGCGCCAC | -0.0393 ± 0.073 |
| CCATCCAC | 0.155 ± 0.16 |
| ACGTGCGG | 0.254 ± 0.056 |
| ACATATAT | 0.244 ± 0.04 |
| GGCTGGCA | -0.311 ± 0.1 |
| TTACAAAA | 0.225 ± 0.024 |
| GTGCATGA | 0.265 ± 0.012 |
| CTGTGTAA | -0.00451 ± 0.0057 |
| GATTAAAC | 0.0366 ± 0.087 |
| ACCGTTGA | -0.15 ± 0.014 |
| CGTGGAAA | 0.267 ± 0.071 |
| GATTAGAA | 0.131 ± 0.017 |
| TAGGTGCA | 0.0931 ± 0.075 |
| CGCAAGCA | 0.1148 ± 0.001 |
| ATAATACC | 0.203 ± 0.026 |
| ATTAATTC | 0.159 ± 0.18 |
| CTATAAAC | -0.0175 ± 0.061 |
| ATACGCTC | 0.0772 ± 0.0077 |
| GTGATAAA | 0.143 ± 0.05 |
| ATTAATAA | 0.195 ± 0.023 |
| GATGTATA | 0.117 ± 0.02 |
| ATATGATA | 0.302 ± 0.013 |

| Sequence | PBM 8-mer E-score |
| --- | --- |
| ATGTCCAC | 0.113 ± 0.011 |
| ACGTGGAA | 0.271 ± 0.053 |
| TAGTCCCA | -0.054 ± 0.018 |
| CCTGTTGC | 0.0294 ± 0.077 |
| AACAATTG | 0.128 ± 0.05 |
| CACGCTCA | 0.0695 ± 0.057 |
| GTCCCGCA | -0.141 ± 0.005 |
| AGTAGCGC | -0.0656 ± 0.04 |
| CACGTGTA | 0.4825 ± 0.0012 |
| GTGTTATA | 0.215 ± 0.0088 |
| ACGTGTTG | 0.378 ± 0.067 |
| ACGGGCTC | -0.297 ± 0.085 |
| ATCATATC | 0.134 ± 0.044 |
| AAACATGG | 0.2074 ± 0.0013 |
| CAACACGC | 0.195 ± 0.0099 |
| ACATTTCT | 0.152 ± 0.0081 |
| CACATATG | 0.185 ± 0.029 |
| ATTTTGCC | -0.00751 ± 0.0085 |
| GTATAACA | 0.202 ± 0.035 |
| CAAACATA | 0.143 ± 0.12 |
| AAGATATC | 0.0756 ± 0.073 |
| AAACTCAG | -0.0399 ± 0.035 |
| GACGACAA | 0.0432 ± 0.014 |
| CACATACG | 0.0417 ± 0.11 |
| ACTGCGCT | 0.0213 ± 0.097 |

| Sequence | PBM 8-mer E-score |
| --- | --- |
| TATGAATA | 0.151 ± 0.12 |
| GATACCAA | -0.0524 ± 0.022 |
| CTGCCAAC | -0.111 ± 0.013 |
| GACCGATA | -0.0238 ± 0.067 |
| TAGTGCAA | 0.023 ± 0.006 |
| CTCGCGTC | -0.0607 ± 0.017 |
| AAGATGAA | 0.0673 ± 0.0063 |
| ACCCCGCG | -0.0797 ± 0.15 |
| AACACGCC | 0.0311 ± 0.14 |
| AAAACAAC | -0.0511 ± 0.034 |
| CGGAACAG | -0.184 ± 0.097 |
| ATCATGAG | 0.058 ± 0.031 |
| CCGACTCA | -0.185 ± 0.0089 |
| TGTGGTAA | 0.0282 ± 0.15 |
| AACTTGCA | 0.193 ± 0.046 |
| CTTTGAAA | 0.0996 ± 0.023 |
| CCCATGTA | 0.0146 ± 0.049 |
| CCAGTGGG | -0.122 ± 0.16 |
| ATGCAGTG | 0.0344 ± 0.068 |
| ACAGCATG | 0.305 ± 0.01 |
| GCGATGTA | -0.0179 ± 0.03 |
| TGTGGAAA | 0.249 ± 0.072 |
